A selection follows. No count for the full screen is at hand.
B1: il2ra_site2_3nfp_normal_mot_HHH_b2_00429_000000100_0001_21_37_H_._HHH_b1_08311_0001_0000300035_0000001_0 (protein)
chain: SSSSDEEVERLIEEAEELLRNGNPEEAKRVISRATDLAYEAGDHRLFALLVDLVAVVAHLLSSSS
B2: il2ra_site2_3nfp_normal_mot_HHH_b2_04451_000000238_0001_21_37_H_._HHH_b2_06904_0001_0000300014_0000001_0 (protein)
chain: SSSSSSDEEEIEELLELVEKIDDQLERLQVLLEASKLAAELGDEELAREVLRLFAEIQSSSSSSS
B3: il2ra_site1_3nfp_normal_mot_0eddeacbb14b769e73e254714f31e2f9_0001_af2_000000052_0001_37_51_H_._HHH_b1_00975_af2_0002_0000100004_0000001_0 (protein)
chain: SSSSSDEEELRERVEELLEEAKHVSEEEASRLIEEAYRLVQENGNQELADLIYRVMREMISSSSS
B4: il2ra_site2_3nfp_sap_4_mot_HHH_b2_00168_000000180_0001_1_21_H_._HHH_b2_05578_af2_0001_0000500013_0000001_0_0001 (protein)
chain: SSSSDDVEEYLRAALALAREAIKQGDEELAEKILEMIRKAAEDAKDEEALEEAEELLKLVGSSSS
B5: il2ra_site2_3nfp_normal_mot_HHH_b2_06150_000000217_0001_39_53_H_._HHH_b1_03322_0001_0000100005_0000001_0 (protein)
chain: SSSSDIEERIEELLEEAKELIENGDPERAQEVLQEATHLAYEIRNSELFMRVAELLYLLRSSSSS
B6: il2ra_site1_3nfp_sap_8_mot_HHH_b1_04221_000000040_0001_40_56_H_._16d56542c9725820401ab7c11c235cbe_0001_0001_0000300014_0000001_0_0001 (protein)
chain: SSSSNEAAREATELMREIRRLLKEGNPEEARKLLEELEELAERNNDPVLKWLVRQFEESINSSSS
B7: il2ra_site1_1z92_sap_8_mot_a31c9f16200a66e5ad31ddff700483a3_0001_1_000000069_0001_19_32_H_._HHH_b1_08052_0001_0000300018_0000001_0_0001_af2pred_0001_af2pred (protein)
chain: SSSSEESLRRLAERLVEDAAKLADLSEEQKEELEELAEELIKRGVDPHEIAKELERLADELSSSS
B8: il2ra_site2_3nfp_normal_mot_HHH_b2_00429_000000100_0001_21_37_H_._HHH_b2_03374_0001_0000300044_0000001_0_af2pred_0001_1_af2pred_swapped (protein)
chain: SSSSNHEEFALRAALISLKLAVEAGNEELVRRLYEDAERAAKNANDPEVLEELERVFEEFHSSSS
B9: il2ra_site2_2erj_sap_17_mot_HHH_b2_05720_000000165_0001_1_18_H_._HHH_b2_07625_af2_0001_0000700024_0000001_0_0001 (protein)
chain: SSSSSDEEEREAERITEEIEERIDDPEERLREFFRVAVELLREGDPRTAHILLRLAQEGSSSSSS
B10: il2ra_site2_2erj_sap_24_mot_4428453eb85d3cbdb794fa6b82d21c19_0001_000000044_0001_14_30_H_._HHH_b2_00328_0001_0000300019_0000001_0_0001 (protein)
chain: SSSSDELHRLYELANEILHALSRGDEELVEELLEELEKLAEEADSRVAKENVEALRKHLDSSSSS
B11: il2ra_site1_2b5i_normal_mot_f5ff40796168375b462bec8614a1db4a_0001_1_000000138_0001_53_65_H_._HHH_b1_04161_0001_0000400021_0000001_0_af2pred_dldesign_0_af2pred (protein)
chain: SSSSSLRELVEEIIAEVKRLVAEGKLEEARKLAILALRLARKAEDPELVARVEALLETLESSSSS
B12: il2ra_site2_3nfp_normal_mot_HHH_b2_06150_000000217_0001_39_53_H_._HHH_b2_05434_af2_0001_0000100005_0000001_0 (protein)
chain: SSSSDEEEVEKLLKKAEELRERGNPEEARKLLREATQIAYERRDSELFFLVAEVLFEVLLSSSSS
B13: il2ra_site1_1z92_normal_mot_HHH_b2_00827_000000099_0001_20_37_H_._HHH_eva_0327_af2_0001_0000100007_0000001_0 (protein)
chain: SSEEELEELVEKIREVAEEKGDERLRRALERARFVLRELELGANSERAREIAEEAIKALYKTVVS
B14: il2ra_site1_3nfp_normal_mot_HHH_b1_04049_af2_000000244_0001_42_55_H_._HHH_b1_01786_0001_0000400012_0000001_0_af2pred_0001_af2pred (protein)
chain: SSSSDDKKRIQKLLREIMRLSKEGDEEEAEKLLEEVEELAREAGDPVAELLVELLKKILNSSSSS
B15: il2ra_site1_1z92_normal_mot_1581cc1c700002558836ca695aafbf97_0001_1_af2_000000099_0001_17_32_H_._HHH_b2_05050_0001_0000200017_0000001_0_af2pred_0001_af2pred (protein)
chain: SSSSDEEVERLVEELVEEFNLSEEEEKELRRIARSAEELGADPELVKKALEHFVEFLKRKGSSSS
B16: il2ra_site1_1z92_normal_mot_HHH_b1_04604_af2_000000029_0001_42_56_H_._HHH_b2_03915_0001_0000100005_0000001_0_af2pred_0001_af2pred (protein)
chain: SSSSDAELAAEADELLAEGNPEKVEEVLEEIRRAAEERDSRRLKEILENLEEELRELEEESSSSS
B17: il2ra_site1_2b5i_sap_12_mot_HHH_b2_04463_af2_000000056_0001_43_55_H_._HHH_b2_02114_af2_0001_0000100003_0000001_1_0001 (protein)
chain: SSSSNEAAREARELMEKLDEAFRRGDEELLEELLEEIEEFLKEQDDKFLRLAMEQVREELSSSSS
B18: il2ra_site2_3nfp_normal_mot_HHH_b1_03557_000000106_0001_41_55_H_._HHH_b2_00561_0001_0000400025_0000001_0_af2pred_0001_1_af2pred_swapped (protein)
chain: SSSSSDEEREEVEELLEEAEHIEDEREVFIVLVEAFFLALELRDPELERLVREFLKEFRSSSSSS
B19: il2ra_site1_1z92_normal_mot_HHH_b1_03515_000000289_0001_1_19_H_._HHH_b1_01554_af2_0001_0000200013_0000001_0 (protein)
chain: SSSSSSEHAARAIVKVLVRVARLSEEQEKELQELAEELVKRGYSLLEIIKILDRVAVELSSSSSS

Each binder was assayed against il2ra, P01589 (assay: yeast display titration).
Sequence of il2ra, P01589 (P01589 whole entry): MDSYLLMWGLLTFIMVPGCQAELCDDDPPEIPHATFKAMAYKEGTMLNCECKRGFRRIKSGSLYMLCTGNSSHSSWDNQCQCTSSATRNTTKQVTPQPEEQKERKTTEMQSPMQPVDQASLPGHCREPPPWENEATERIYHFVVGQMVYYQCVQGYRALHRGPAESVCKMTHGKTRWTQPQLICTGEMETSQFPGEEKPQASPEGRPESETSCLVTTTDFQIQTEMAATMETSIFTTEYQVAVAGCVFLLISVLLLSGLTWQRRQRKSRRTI

Apparent Kd, inactive:
B1 no binding seen
B2 no binding seen
B3 no binding seen
B4 no binding seen
B5 no binding seen
B6 no binding seen
B7 no binding seen
B8 no binding seen
B9 no binding seen
B10 no binding seen
B11 no binding seen
B12 no binding seen
B13 no binding seen
B14 no binding seen
B15 no binding seen
B16 no binding seen
B17 no binding seen
B18 no binding seen
B19 no binding seen
